MEP2 TOR yeast – modulators of TOR pathway MEP2-GFP in S. cerevisiae; S. cerevisiae MEP2-GFP strain, flow cytometry GFP, 3 h; 100% = DMSO control level; GFP response vs DMSO, % at 10 µM; 330,000 compounds, 0.51% hits; AID 2016;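 active means GFP response versus DMSO above a set limit, roughly screen mean plus 3 SD, cut at about 180% in these data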;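 further: median GFP fluorescence of the barcode-gated MEP2-GFP cells per well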
CIT2 TOR yeast – modulators of TOR pathway CIT2-GFP in S. cerevisiae; 320,000 compounds, 0.065% hits; GFP response vs DMSO, % at 10 µM; S. cerevisiae CIT2-GFP strain, flow cytometry, 3 h; 100 means same as DMSO wells;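 active means GFP response relative to DMSO above a set limit, near the screen mean plus 3 SD, cut at about 150% in these data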;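 further: ratio of well median GFP fluorescence to mean of DMSO wells on the plate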
Efflux pump inh – blocks antifungal efflux pumps in multiplex yeast assay. S. cerevisiae Candida pump triplex, Nile Red efflux. inhibition, % at 10 µM. 330,000 compounds, 0.44% hits;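 active means plate passing quality check with inhibition over a set limit, or well fluorescence over plate mean plus 4 SD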;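 further: Nile Red retained in pooled yeast measured as flow cytometry median fluorescence; 0% = buffer negative control and 100% = Enniatin B positive control; higher means more Nile Red kept so more efflux inhibition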
LAP4 TOR yeast – modulators of TOR pathway LAP4-GFP in S. cerevisiae | S. cerevisiae LAP4-GFP multiplex, flow cytometry GFP, 3 h; median GFP as percent of DMSO wells | GFP response vs DMSO, % at 10 µM | 320,000 compounds, 0.34% hits | AID 2023;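 active means GFP response vs DMSO above a set limit, about the screen mean plus 3 SD, cut at about 150% in these data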
AGP1-GFP MLPCN – modulators of TOR pathway AGP1-GFP in S. cerevisiae; S. cerevisiae AGP1-GFP multiplex flow cytometry, 3 h; GFP as percent of DMSO wells; GFP response vs DMSO, % at 10 µM; 320,000 compounds, 0.02% hits; AID 2066;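 active means GFP response relative to DMSO above a set limit, near screen average plus 3 SD, cut at about 150% in these data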;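 further: median GFP channel fluorescence of the gated AGP1 strain per well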
RPL19A TOR yeast – modulators of TOR pathway RPL19A-GFP in S. cerevisiae. S. cerevisiae RPL19A-GFP strain, flow cytometry, 3 h; stronger effect = lower value. percent response vs DMSO, % at 10 µM. 330,000 compounds, 0.3% hits. AID 2025;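 active means percent response vs DMSO below 50%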;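 further: median channel GFP fluorescence of the barcoded RPL19A-GFP strain; ratio of sample median GFP to plate DMSO average so 100% = DMSO; lower means less RPL19A-GFP as with rapamycin TOR inhibition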
LAP4-GFP pick2 – second confirmation of modulators of TOR reporter LAP4-GFP in yeast | shares compounds with LAP4 TOR yeast | S. cerevisiae LAP4-GFP strain, flow cytometry GFP, 3 h | GFP response vs DMSO, % at 10 µM | 590 compounds, 20% hits | AID 2621;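 active means GFP signal as percent of the solvent control above about 150%, meaning raised reporter expression, limit read from the data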;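 further: ratio of well median GFP fluorescence to plate DMSO mean so 100% = DMSO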
MEP2 cherry2 – yeast MEP2-GFP modulation, second cherry pick; shares compounds with LAP4 TOR yeast; S. cerevisiae MEP2-GFP strain, flow cytometry GFP, 3 h; GFP response vs DMSO, % at 10 µM; 590 compounds, 10% hits; AID 2622;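 active means GFP signal above 150% of the solvent control wells, that is a rise of more than half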;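 further: median channel GFP fluorescence of all gated yeast cells per well; ratio of median GFP to plate DMSO average so 100% = DMSO level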
RPL19A-GFP pick2 – yeast RPL19A-GFP TOR reporter modulation, second cherry pick; GFP response vs DMSO, % at 10 µM; 590 compounds, 3% hits; shares compounds with LAP4 TOR yeast; S. cerevisiae RPL19A-GFP strain, flow cytometry GFP, 3 h; stronger effect = lower value; 100% means same as DMSO wells;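 active means under 65% GFP response relative to DMSO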;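 further: median GFP channel fluorescence per well over the all cells gate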
CIT2 GFP CP2 – reconfirmed modulator of CIT2-GFP TOR reporter in yeast; shares compounds with LAP4 TOR yeast; S. cerevisiae CIT2-GFP strain, flow cytometry GFP, 3 h; DMSO control wells read 100%; GFP response vs DMSO, % at 10 µM; 590 compounds, 8% hits; AID 2624;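 active means GFP response vs DMSO above about 150%, limit read from the data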;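 further: median green fluorescence per well over all gated yeast cells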
AGP1-GFP pick2 – yeast AGP1-GFP TOR reporter modulation, second cherry pick; percent response vs DMSO, % at 10 µM; AID 2643; S. cerevisiae AGP1-GFP strain, flow cytometry GFP, 3 h; 590 tested, under 10 active; shares compounds with LAP4 TOR yeast;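 active means over 150 percent of DMSO response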;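 further: median GFP channel fluorescence over all cells without mother daughter split; sample median GFP divided by mean DMSO control so 100% equals DMSO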
s288c autofluor – compound is autofluorescent in yeast s288c cells; S. cerevisiae s288c, 520 nm autofluorescence, flow cytometry, 3 h; stronger effect = higher value; zero means same as solvent-only cells; fluorescence change (kMESF span) at 33 µM; shares compounds with LAP4 TOR yeast; 610 tested, under 10 active;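 active means fluorescence span over the dose series, or activity score, above about 33, limit read from the data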
s288c autofl DR – TOR screen hit shows autofluorescence in yeast s288c; shares compounds with LAP4 TOR yeast; S. cerevisiae s288c parental, compound autofluorescence, flow cytometry, 3 h; fluorescence change (span) at 33 µM; 110 tested, under 10 active;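 active means fluorescence change span, or the activity score built from it, above 25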
TORC1 bypass gr – wildtype yeast growth loss with TORC1 bypass cells unaffected; shares compounds with LAP4 TOR yeast; S. cerevisiae BY4741 spot growth rating, 48-72 h; stronger effect = lower value; growth rating (0-3) at 30 µM; 120 tested, under 10 active; AID 504456;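 active means growth rating at most 1 for wild type yeast while the TORC1 bypass strain still grows fully, rated 3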
The depositor's hits bear a star; . = no result given. Sampled rows, rich in hits. Any-hit rate of the full collection: about 1.3%.

SMILES | MEP2 TOR yeast | CIT2 TOR yeast | Efflux pump inh | LAP4 TOR yeast | AGP1-GFP MLPCN | RPL19A TOR yeast | LAP4-GFP pick2 | MEP2 cherry2 | RPL19A-GFP pick2 | CIT2 GFP CP2 | AGP1-GFP pick2 | s288c autofluor | others
COc1cccc(-c2ncc3ccccc3c2COC(=O)c2cccc(Br)c2)c1 | 103 | 81 | 1 | 159* | 101 | 95 | 132 | 98 | 91 | 105 | 96 | .
COc1ccc(COC(=O)C2=C(C)NC(=O)NC2c2ccc(OC)cc2)cc1 (stereo not given) | 118 | 101 | 1 | 101 | 103 | 111 | . | . | . | . | . | .
Cc1nn2c(-c3ccncc3)nnc2c2ccccc12 | 106 | 65 | 0 | 101 | 58 | 60 | 90 | 95 | 65* | 97 | 68 | 0.3 | s288c autofl DR=0.36;TORC1 bypass gr=3
COc1ccc(C(=O)Nc2c(O)ccc3ccccc23)cc1 | 92 | 101 | 0 | 97 | 95 | 95 | . | . | . | . | . | .
CCN(C[C@H]1N[C@@](CC)(C(=O)OC)[C@H]2C(=O)N(Cc3ccccc3)C(=O)[C@@H]12)C(=O)c1ccc(C(C)(C)C)cc1 | 100 | 98 | 0 | 108 | 106 | 102 | . | . | . | . | . | .
COc1cccc2cc(-c3nc4ccccc4o3)c(=O)oc12 | 103 | 85 | 0 | 114 | 67 | 56 | 105 | 102 | 60* | 98 | 65 | 0.71
O=c1[nH]cc(N2CCCCCC2)c(=O)[nH]1 | 98 | 94 | 0 | 111 | 104 | 97 | . | . | . | . | . | .
Oc1cc(-c2ccc(N3CCCCC3)nc2)cc2cccnc12 | 115 | 97 | -1 | 164* | 87 | 92 | 117 | 119 | 103 | 99 | 98 | 0.5
COC(=O)Nc1ccc(S(=O)(=O)NCc2ccccn2)cc1 | 93 | 93 | 0 | 97 | 88 | 91 | . | . | . | . | . | .
CC1CCN(C(=O)Cn2cc(S(=O)(=O)CC(=O)N3CCOCC3)c3ccccc32)CC1 | 101 | 107 | 0 | 98 | 104 | 105 | . | . | . | . | . | .
O=[N+]([O-])c1cc(Cl)c2cccnc2c1O | 120 | 102 | 0 | 202* | 127 | 101 | . | . | . | . | . | 0.31 | s288c autofl DR=0.57;TORC1 bypass gr=3
COC(=O)C1=C(N)OC2=C(C(=O)CCC2)C1c1cccnc1 (stereo not given) | 98 | 86 | 0 | 100 | 101 | 96 | . | . | . | . | . | .
Cc1c(C)c2cccnc2c2ncccc12 | 89 | 80 | 1 | 183* | 69 | 90 | 118 | 133 | 97 | 117 | 99 | .
Cc1c(CCC(=O)NCC(=O)O)c(=O)oc2cc3occ(-c4ccccc4)c3cc12 | 106 | 99 | 0 | 98 | 94 | 108 | . | . | . | . | . | .
CN(C(=O)C1CCC(=O)N(CCc2ccc(Cl)cc2)C1)C1CCOCC1 (stereo not given) | 106 | 99 | 0 | 101 | 101 | 102 | . | . | . | . | . | .

Screening results deposited in PubChem BioAssay by NMMLSC.
